Source: PubChem BioAssay (NCATS)
Records with an inconclusive call do not appear. Active and inactive are the calls of the source. The call rests on the fitted dose curve; in most records, active means well fitted curve in the direction sought with a large enough effect; inconclusive means small, poorly fitted or top-dose-only effect, or another doubt; inactive means no such curve, though single readings can be large; an effect the other way counts as inactive or inconclusive. Where a SMILES comes first, the peptide text is derived from it. [ ]: non-standard residue; d: D form. 2Abz = Nc1ccccc1C(=O)O

How the values were obtained:
NIH3T3 = assay: qHTS assay to identify novel small-molecules to repurpose for Merkel cell carcinoma treatment (AID 1296009); conditions: MCC and control cell lines, CellTiter-Glo viability, 72 h; at 44.8 µM (top of the series) unless noted; further: nearly all actives have a fitted effect of over 60% in size
In short: (§1)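 72 hr, 37 degree celsius; NPC 8-pt / MIPE 11-pt dose response; compound pinned in DMSO; CellTiter-Glo, 10 min RT, luminescence; normalized to no-cell and DMSO controls.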

C33A = assay: Primary qHTS to identify gynecologic anti-cancer compounds using libraries of approved drugs and bioactive compounds (AID 1345084); conditions: Gynecologic cancer cell panel viability, ATPlite luminescence, 48 h; series mostly up to 57.5 µM; further: nearly all actives have a fitted effect of over 55% in size
In short: (§2)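 Five-point cytotoxicity, 48 h drug exposure at 37 C, 5% CO2, on cells seeded 16 h beforehand. ATP content read by ATPlite luminescence.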

CAOV3 = assay: as above; conditions: Gynecologic cancer cell panel viability, ATPlite luminescence, 48 h; series mostly up to 57.5 µM
In short: as §2

CASKI = assay: as above; conditions: Gynecologic cancer cell panel viability, ATPlite luminescence, 48 h; series mostly up to 57.5 µM
In short: as §2

MCC-13 = assay: qHTS assay to identify novel small-molecules to repurpose for Merkel cell carcinoma treatment (AID 1296009); conditions: MCC and control cell lines, CellTiter-Glo viability, 72 h; series mostly up to 46 µM; further: nearly all actives have a fitted effect of over 60% in size
In short: as §1

MCC-26 = assay: as above; conditions: MCC and control cell lines, CellTiter-Glo viability, 72 h; series mostly up to 46 µM
In short: as §1

MKL-1 = assay: as above; conditions: MCC and control cell lines, CellTiter-Glo viability, 72 h; series mostly up to 46 µM
In short: as §1

MKL-2 = assay: as above; conditions: MCC and control cell lines, CellTiter-Glo viability, 72 h; series mostly up to 46 µM
In short: as §1

UISO = assay: as above; conditions: MCC and control cell lines, CellTiter-Glo viability, 72 h; series mostly up to 46 µM
In short: as §1

WaGa = assay: as above; conditions: MCC and control cell lines, CellTiter-Glo viability, 72 h; series mostly up to 46 µM
In short: as §1
On the % scale 0 is the no-effect control and ±100 the full control effect.

CC(C#N)C(C)O[C@@H]1O[C@H](CO)[C@@H](O)[C@H](O)[C@H]1O (stereo partly specified)
inactive: outcome (NIH3T3) | Potency (C33A) | Potency (CAOV3) | Potency (CASKI)

CC(C)=CCC[C@](C)(O[C@@H]1O[C@H](CO[C@@H]2OC[C@@H](O)[C@H](O)[C@H]2O)[C@@H](O)[C@H](O)[C@H]1O)[C@H]1CC[C@]2(C)[C@@H]1[C@H](O)C[C@@H]1[C@@]3(C)CC[C@H](O[C@@H]4O[C@H](CO)[C@@H](O)[C@H](O)[C@H]4O[C@@H]4O[C@H](CO)[C@@H](O)[C@H](O)[C@H]4O)C(C)(C)[C@@H]3CC[C@]12C
inactive: outcome (NIH3T3) inactive [at 17.4 µM] | Potency (C33A) | Potency (CAOV3) | Potency (CASKI)

N#Cc1ccc2[nH]c(O)c(-c3ccc(CN4CCOCC4)cn3)c2c1
inactive: outcome (NIH3T3) | Potency (C33A) | Potency (CAOV3) | Potency (CASKI)

CC1(CO)CC[C@]2(C(=O)O[C@@H]3O[C@H](CO)[C@@H](O)[C@H](O)[C@H]3O)CC[C@]3(C)C(=CCC4[C@@]5(C)CC[C@H](O[C@@H]6O[C@H](C(=O)O)[C@@H](O)[C@H](O)[C@H]6O)C(C)(C)C5CC[C@]43C)C2C1 (stereo partly specified)
inactive: outcome (NIH3T3) inactive [at 9.27 µM] | activity change, negative = cytotoxicity (C33A) 12.6% [at 11.6 µM] | activity change, negative = cytotoxicity (CAOV3) 12.9% [at 11.6 µM] | activity change, negative = cytotoxicity (CASKI) -3.81% [at 11.6 µM]

COc1ccc([C@H]2Cc3cccc(O)c3C(=O)O2)cc1
inactive: outcome (NIH3T3) | Potency (C33A) | Potency (CAOV3) | Potency (CASKI)

CC1CCC2C(C)(C)C(O)CCC2(C)C12Cc1c(O)cc3c(c1O2)C(N)=NC3 (stereo unspecified)
inactive: outcome (NIH3T3) | Potency (C33A) | Potency (CAOV3) | Potency (CASKI)

C[C@@H]1O[C@@H](O[C@H]2[C@H](O[C@H]3[C@H](O[C@H]4CC[C@@]5(C=O)C(CC[C@]6(C)C5CC=C5C7CC(C)(C)C[C@@H](O)[C@]7(C)CC[C@]56C)C4(C)C)O[C@H](C(=O)O)[C@@H](O)[C@@H]3O)OC[C@@H](O)[C@@H]2O)[C@H](O)[C@H](O)[C@H]1O (stereo partly specified)
inactive: outcome (NIH3T3) inactive [at 9.27 µM] | activity change, negative = cytotoxicity (C33A) 7.86% [at 11.6 µM] | activity change, negative = cytotoxicity (CAOV3) 38.3% [at 11.6 µM] | activity change, negative = cytotoxicity (CASKI) 0.905% [at 11.6 µM]

CC1OC(OC2C(C)OC(OC3C(OC(=O)/C=C/c4ccc(O)cc4)C(CO)OC(OC4(COC(=O)/C=C/c5ccc(O)cc5)OC(CO)C(O)C4O)C3OC3OCC(O)(CO)C3O)C(O)C2O)C(O)C(O)C1O (stereo unspecified)
inactive: outcome (NIH3T3) inactive [at 9.27 µM] | activity change, negative = cytotoxicity (C33A) 4.08% [at 11.6 µM] | activity change, negative = cytotoxicity (CAOV3) -2.97% [at 11.6 µM] | activity change, negative = cytotoxicity (CASKI) 10% [at 11.6 µM]

CCOC(=O)N1CCC(NCCNC(=O)c2ccccc2C)CC1
inactive: outcome (NIH3T3) | Potency (C33A) | Potency (CAOV3) | Potency (CASKI)

C[C@@H]1C[C@H](O[C@@H]2O[C@H](CO[C@@H]3OC[C@](O)(CO)[C@H]3O)[C@@H](O)[C@H](O)[C@H]2O)CC(C)(C)[C@H]1/C=C/[C@@H](C)O
inactive: outcome (NIH3T3) inactive [at 17.4 µM] | Potency (C33A) | Potency (CAOV3) | Potency (CASKI)

C=C1[C@@H]2CC[C@@]3(C)[C@H](c4ccoc4)OC(=O)C[C@]13O[C@H]1CC(=O)C(C)(C)[C@H](CC(=O)OC)[C@]12C
inactive: outcome (NIH3T3) inactive [at 17.4 µM] | Potency (C33A) | Potency (CAOV3) | Potency (CASKI)

CC1CCC2C(C(=O)O)=CC3CC(C)(C)CC132 (stereo unspecified)
inactive: outcome (NIH3T3) | Potency (C33A) | Potency (CAOV3) | Potency (CASKI)

C=C1C[C@]23C[C@H]1CC[C@H]2[C@@]12C=C[C@H](O)[C@@](C)(C(=O)O1)[C@H]2[C@@H]3C(=O)O
inactive: outcome (NIH3T3) | Potency (C33A) | Potency (CAOV3) | Potency (CASKI)

CN1C(=O)c2ccccc2-n2c(nc3ccccc3c2=O)[C@@]12O[C@H]2c1ccccc1
inactive: outcome (NIH3T3) | Potency (C33A) | Potency (CAOV3) | Potency (CASKI)

CCC(C)C1NC(=O)C2CCCN2C(=O)C(C(C)C)NC(=O)c2ccccc2NC(=O)C(Cc2ccc(O)cc2)NC(=O)C(C)NC(=O)C(C(C)O)NC1=O (stereo unspecified) (cyclo([2Abz]VPITAY); configuration not given here)
inactive: outcome (NIH3T3) inactive [at 17.4 µM] | Potency (C33A) | Potency (CAOV3) | Potency (CASKI)

CCCC(N[C@@H](C)C(=O)N1[C@H](C(=O)O)C[C@@H]2CCCC[C@@H]21)C(=O)OCC (stereo partly specified)
inactive: outcome (NIH3T3) | Potency (C33A) | Potency (CAOV3) | Potency (CASKI)

CN[C@@H]1[C@@H](O)[C@@H](O[C@@H]2[C@@H](O)[C@H](O[C@H]3O[C@H](CN)[C@@H](O)[C@H](O)[C@H]3O)[C@@H](N)C[C@H]2NC(=O)[C@@H](O)CN)OC[C@]1(C)O
inactive: outcome (NIH3T3) | Potency (C33A) | Potency (CAOV3) | Potency (CASKI)

CC(=O)O[C@@H]1C[C@]2(C)[C@@]3(CCC4[C@@]5(C)CC[C@H](O[C@@H]6O[C@H](C(=O)O)[C@@H](O)[C@H](O[C@@H]7O[C@H](CO)[C@H](O)[C@H](O)[C@H]7O[C@@H]7O[C@@H](C)[C@H](O)[C@@H](O)[C@H]7O[C@@H]7OC[C@](O)(CO)[C@H]7O)[C@H]6O[C@@H]6O[C@H](CO)[C@H](O)[C@H](O)[C@H]6O)C(C)(C)C5CC[C@]42C)O[C@@H](O)[C@]12C3CC(C)(C)[C@@H](OC(=O)/C=C/c1ccc(O)c(O)c1)[C@@H]2OC(=O)/C=C/c1ccccc1 (stereo partly specified)
inactive: outcome (NIH3T3) inactive [at 9.27 µM] | activity change, negative = cytotoxicity (C33A) 8.85% [at 6.55 µM] | activity change, negative = cytotoxicity (CAOV3) 0.993% [at 6.55 µM] | activity change, negative = cytotoxicity (CASKI) 8% [at 6.55 µM]

O=C(NC[C@H](O)CN1CCc2ccccc2C1)c1cc(NC2COC2)ncn1
inactive: outcome (NIH3T3) | Potency (C33A) | Potency (CAOV3) | Potency (CASKI)

CC[C@@H](c1ccc(F)c(F)c1)n1c(C(=O)OC)c(-c2ccno2)[nH]c1=S
inactive: outcome (NIH3T3) | Potency (C33A) | Potency (CAOV3)

CC(C)(O)C1=CCC23COC(C2)C(O)(C(=O)O)CCC13 (stereo unspecified)
inactive: outcome (NIH3T3) | Potency (C33A) | Potency (CAOV3) | Potency (CASKI)

COc1cc(NC(=O)c2ccccn2)ccc1Cl
inactive: outcome (NIH3T3) | Potency (C33A) | Potency (CAOV3) | Potency (CASKI)

C[C@]12CC[C@@H]3c4ccc(O[C@@H]5O[C@H](C(=O)O)[C@@H](O)[C@H](O)[C@H]5O)cc4CC[C@H]3[C@@H]1CCC2=O
inactive: outcome (NIH3T3) | Potency (C33A) | Potency (CAOV3) | Potency (CASKI)

CN1Cc2c(N)cccc2C(c2ccccc2)C1 (stereo unspecified)
inactive: outcome (MCC-13) | outcome (MCC-26) | outcome (MKL-1) | outcome (MKL-2) | outcome (NIH3T3) | outcome (UISO) | outcome (WaGa) | Potency (C33A) | Potency (CAOV3) | Potency (CASKI)
